HT1080 IDH1KD tx = kills HT-1080 cells with IDH1 knockdown. HT-1080 IDH1 knockdown viability, ATP luminescence, 48 h. Potency, µM (highest dose often 46.1 µM), for inactives: at the highest dose activity, negative = toxicity, usual class: cytotoxic. 360,000 compounds, 2% hits. AID 686971;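 further: potency means the concentration at half of the fitted maximal effect; 0% = DMSO wells and -100% = cell-free medium wells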
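Viability of IDH1-knockdown HT-1080 fibrosarcoma cells was assessed by CellTiter-Glo after 48 h at 37 °C with titrated compound; concentration-effect curves were classified by fit quality and response size.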
TDP1 cell noCPT = qHTS for Inhibitors of human tyrosyl-DNA phosphodiesterase 1 (TDP1): qHTS in cells in absence of CPT; DT40 Tdp1-/- hTDP1 cells, no CPT, ATP luminescence, 48 h; Potency, µM (highest dose often 46.2 µM), for the others: at the highest dose activity change, negative = growth inhibition, actives largely listed as inhibitors; 420,000 compounds, 15% hits; further: potency means the concentration at half of the fitted maximal effect; nearly all actives have a fitted effect of over 55% in size
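Readout: luminescence from CellTiter-Glo after 30 min in the dark at RT. Cells: DT40 Tdp1-/- with stable hTDP1, 400/well. Exposure: compounds alone, ≥48 hr, 37 °C.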
IL1B secr inh = inflammasome signaling inhibition, IL-1 beta readout. 360,000 compounds, 4.7% hits. activity change, % at 57.5 µM. THP-1 LPS/ATP IL-1B secretion, AlphaLISA, 16 h; stronger effect = lower value; in the data active means activity change below about -50%; inconclusive means mostly about -30% to -49%
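Secreted IL-1B measured by AlphaLISA bead assay after 16 h compound exposure of THP-1 cells; compounds (final up to 57.5 uM) added 1 h before LPS (250 ng/mL) and ATP (1.25 mM) stimulation; lower signal means less secretion.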
TDP1 cell CPT = growth inhibition of DT40 Tdp1-/-;hTDP1 cells with camptothecin (screen for TDP1 inhibitors) | chicken DT40 Tdp1-/-;hTDP1 cells + 20 nM CPT, ATP luminescence, 48 h | Potency, µM (series often up to 46.2 µM), for the others: top-dose activity change, negative = growth inhibition, most hits filed as inhibitors | 420,000 compounds, 12% hits; further: potency means the concentration at half of the fitted maximal effect; nearly all actives have a fitted effect of over 55% in size
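Chicken DT40 Tdp1-/- cells stably complemented with human TDP1 were seeded at 400 cells/well in medium containing 20 nM camptothecin, exposed to pin-transferred compounds, and grown at 37 °C for at least 48 hr. Viability was read as ATP luminescence.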
HT1080-NT tox = kills 2HG-producing HT-1080-NT fibrosarcoma cells. Potency, µM (doses to about 46.1 µM), inactives show at the top dose activity, negative = less viability, most hits filed as cytotoxic. 360,000 compounds, 1.6% hits. HT-1080-NT fibrosarcoma viability, CellTiter-Glo ATP luminescence, 48 h;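 further: NT is the 2HG producing partner of a matched IDH1 knockdown line; potency means the concentration at half of the fitted maximal effect; 0% = DMSO-treated cells and -100% = media-only wells without cells; nearly all actives have a fitted effect of over 55% in size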
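Compounds were tested in concentration-response format on HT-1080-NT cells for 48 hours at 37 degrees C. Cell viability came from CellTiter-Glo luminescence; curves were classified by r2, response magnitude and activity.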
* = called active by the depositor; u = inconclusive; x = no result shown; [ ] = dose if it differs, or a comment. A selection: hits, their analogues and other compounds. The true share with any hit is near 19%. Unless noted, the call rests on the fitted dose curve; in most records, active means well fitted curve in the direction sought with a large enough effect; inconclusive means small, poorly fitted or top-dose-only effect, or another doubt; inactive means no such curve, though single readings can be large; an effect the other way counts as inactive or inconclusive. Unless noted, on the % scale 0 is the no-effect control and ±100 the full control effect.

SMILES | HT1080 IDH1KD tx | TDP1 cell noCPT | IL1B secr inh | TDP1 cell CPT | HT1080-NT tox
CC(C)Sc1nnc([C@@H](N)Cc2ccccc2)o1 | 4% | -10% | -6 | -7% | -3%
O=C(CCC1CCN(Cc2ccccc2)CC1)c1ccc2c(c1)NCCCC2 | x | 12µM* | x | u | x
COC(=O)C1=C(c2ccccc2OCc2ccccc2)C[C@@H]2CC[C@H]1N2C(=O)NC1CCN(Cc2ccccc2)CC1 | -36% | 23µM* | -65* | u | -24%
O=c1[nH]c(=S)[nH]c(O)c1N=Nc1ccc2c(c1)OCCO2 | -14% | 26µM* | -14 | 15µM* | -12%
CCCCN1C(=O)/C(=C\c2ccco2)C(=O)N(CCc2ccccc2)C1=O | 7% | -20% | -23 | u | 2%
CCC1(c2ccccc2)CCC(=O)NC1=O (centres undefined) | x | 1% | x | 4% | x
CCN(CC)C(=O)COc1cc(C)cc2oc(=O)c3c(c12)CCCC3 | -4% | u | -50* | u | -4%
Oc1ccc([C@H]2CNCc3c2ccc(O)c3O)cc1O | x | -80% | x | u | x
CSc1ncc(CN2CCCC(C(=O)c3cccc(Cl)c3)C2)cn1 (centres undefined) | -2% | u | -13 | 21µM* | -7%
O=C1NC(=S)N(c2ccccc2F)C(=O)/C1=C\c1cccs1 | -17% | u | -91* | 21µM* | 6%
Cc1nn(Cc2ccccc2Cl)c(C)c1C(=O)Nc1nnc(C2CC2)s1 | 2.5µM* | u | 0 | -55% | u
CCCCN1C(=O)/C(=C/C=C/c2ccco2)C(=O)NC1=S | 12% | -12% | -9 | -26% | 0%
CCCCCc1nc2c(c(=O)c3ccccc3n2C)c(=O)n1C1CCCCCC1 | u | 18µM* | 10 | 21µM* | u
CC/C(=N\Nc1ccccc1)c1c(O)n(-c2ccc(OC)cc2)c(=O)[nH]c1=O | u | 4% | 38 | 10% | u
O=C1CC(c2ccc(C(F)(F)F)cc2)c2c(c3ccccc3oc2=O)O1 (centres undefined) | x | -2% | x | 19% | x
COc1ccc(CCNC(=O)c2c(N)n(CCN3CCOCC3)c3nc4ccccc4nc23)cc1 | 5% | 18µM* | u | 21µM* | -1%
CN(C)C(=S)SSC(=S)N(C)C | u | 0.15µM* | 24 | 0.15µM* | u
CC[C@H](C)[C@H](NC(=O)[C@H](CCCN=C(N)N)NC(=O)[C@H](CCCN=C(N)N)NC(=O)[C@H](CC(C)C)NC(=O)[C@H](Cc1ccccc1)NC(=O)CNC(=O)CNC(=O)[C@@H](N)Cc1ccc(O)cc1)C(=O)N[C@@H](CCCN=C(N)N)C(=O)N1CCC[C@H]1C(=O)N[C@@H](CCCCN)C(=O)N[C@@H](CC(C)C)C(=O)N[C@@H](CCCCN)C(=O)O | x | 2%[4.12 µM] | x | 8%[4.12 µM] | x
CC(=O)[C@H]1CC[C@H]2[C@@H]3CC[C@H]4C[C@](C)(O)CC[C@]4(C)[C@H]3CC[C@]12C | x | -16% | x | 6% | x
CC(C)[C@H](CO)Nc1nc(Nc2cccc(Cl)c2)c2ncn(C(C)C)c2n1 | x | 9.4µM* | x | 9.4µM* | x
O=C(c1cccc(C(F)(F)F)c1)N1C[C@H]2C[C@@H](C1)c1cccc(=O)n1C2 | 4% | -15% | 7 | 8% | 8%
O=c1[nH]c(=S)[nH]c(O)c1N=Nc1ccc2c(c1)OCO2 | -18% | -3% | 15 | u | -22%
C=CCC1(Nc2ccccc2)CC(C)N(C)CC1C (centres undefined) | -2% | -2% | u | 1% | 0%
O=C(O)[C@@H]1Cc2[nH]cnc2C(c2cccnc2)N1 (some centres undefined) | x | 4%[9.04 µM] | x | 11%[9.04 µM] | x
O=c1c2ccccc2nc(-c2ccccc2)n1-c1ccc(O)cc1 | -7% | u | 7 | u | 18%
SMILES | HT1080 IDH1KD tx | TDP1 cell noCPT | IL1B secr inh | TDP1 cell CPT | HT1080-NT tox
CCC(C)C(=O)OC1C(O)C2C(CN3CC(C)CCC3[C@]2(C)O)C2C[C@]34O[C@@]5(O)C(OC(=O)C(C)(O)CC)CCC3(C)C5C(OC(C)=O)C(OC(C)=O)C4[C@@]21O (some centres undefined) | x | 4% | x | 1% | x
O=C(NCc1c(-n2cccc2)sc2c1CCCC2)Nc1cccc(C(F)(F)F)c1 | x | 4.1µM* | x | 4.1µM* | x
COCCOC(=O)C1=C(C)OC(N)=C(C(=O)OC)C12C(=O)Nc1ccccc12 (centres undefined) | 0% | -5% | 28 | 0% | -1%
CCC(c1nnnn1C1CCCC1)N1CCC2(CC1)C(=O)NCN2c1ccccc1 (centres undefined) | 4% | -24% | -15 | u | 16%
c1cncc(CNc2cc(-c3ccc4c(c3)OCO4)ncn2)c1 | x | u | x | 7% | x
CCN1C[C@]2(COC(=O)c3ccccc3N3C(=O)C[C@H](C)C3=O)CC[C@H](OC)[C@@]34[C@@H]5C[C@H]6[C@H](OC)[C@H]5[C@](O)(C[C@@H]6OC)[C@@](O)([C@@H](OC)[C@@H]23)[C@@H]14 | x | -7% | x | 12% | x
COc1ccccc1N1CCN(Cc2c[nH]c3ccccc23)CC1 | u | 5.8µM* | x | 4.1µM* | u
CC(C)(C)OC(=O)COc1cc(OCC(=O)OC(C)(C)C)c2c(=O)cc(-c3ccccc3)oc2c1 | u | 18µM* | -67* | u | u
CC(=O)OC12COC1CC(O)C1(C)C(=O)C(O)C3=C(C)C(O)CC(O)(C(OC(=O)c4ccccc4)C21)C3(C)C (centres undefined) | u | 1µM* | 34 | 1.2µM* | u
COC(=O)C1=C(c2cc3ccccc3s2)C[C@@H]2CC[C@H]1N2C(=O)NC1CC1 | 1% | 15µM* | 18 | u | 0%
O=c1c(C=NCCN2CCNCC2)c(O)n(C2CCCCC2)c(=O)n1C1CCCCC1 | u | u | -61* | 16µM* | 20µM*
CCCCN(Cc1ccccc1)C1CCN(CCc2ccccc2)CC1 | u | u | -65* | u | u
NC[C@H](CS(=O)(=O)O)c1ccc(Cl)cc1 | x | -1% | x | 22% | x
Cc1cccc(CN2C(=O)CN=C(c3ccccc3Cl)c3cc(Cl)ccc32)c1 | x | 23µM* | x | 23µM* | x
CCc1ccccc1N1C(=O)NC(=O)/C(=C\c2cc(C)n(C)c2C)C1=O | 20% | -26% | -3 | 14% | 12%
CSc1ccccc1C(=O)C1CCCN(Cc2ccccn2)C1 (centres undefined) | 17% | u | 31 | 3% | -5%
CCCc1c(-c2ccccc2F)ncn1CCc1ccccc1OC | u | 2.6µM* | -70* | 3.7µM* | u
COc1cccc(C(=O)CCN[C@@H](C)[C@H](O)c2ccccc2)c1 | x | 24µM* | x | 13µM* | x
Cc1c(C(=O)N2CCC3(CC2)OCCO3)sc2ncnc(N3CCc4ccccc4C3)c12 | u | 23µM* | -14 | 16µM* | -19%
O=C(Cc1c(-c2ccccc2)nc2ccc(Br)cn12)N1CCCC1 | 12% | u | 39 | -27% | 6%
C[C@]12CC[C@@H]3c4ccc(O)cc4C[C@@H](CCCCCCCCCS(=O)CCCC(F)(F)C(F)(F)F)[C@H]3[C@@H]1CC[C@@H]2O (some centres undefined) | x | u | x | -40% | x
